SMILES strings stand for the structures. Screen size: about 420,000 compounds; about 50,000 (12%) were called active. Roughly 26% stayed inconclusive and do not appear here. Calls follow the shape of the dose curve; as a rule, active = well fitted inhibition curve with a large enough effect; inconclusive = small, poorly fitted or top-dose-only effect; inactive = flat fitted curve, though single readings scatter. The list comes from a sample in which actives are over-represented; it also holds similar structures and randomly drawn compounds. Entries that show only a call come without a potency.
Potency is read from the fitted curve at half-maximal effect.

The nature of this assay: qHTS for Inhibitors of human tyrosyl-DNA phosphodiesterase 1 (TDP1): qHTS in cells in presence of CPT. Also: nearly all actives have a fitted effect of over 55% in size. To be noted: chicken DT40 Tdp1-/-;hTDP1 cells + 20 nM CPT, ATP luminescence, 48 h; series mostly up to 46.2 µM. The method in brief: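 Cell growth measured by CellTiter-Glo luminescence after a minimum 48 h, 37 C compound exposure with 20 nM CPT in Tdp1-knockout DT40 cells stably expressing hTDP1, seeded 400/well; qHTS titration format.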
(Quantitative high-throughput screening tests each substance at several concentrations.)
On to `O=C(Nc1nnc(CCOCCOCCc2nnc(NC(=O)c3ccco3)s2)s1)c1ccco1`, for which the Potency entry was “inactive”.
On the same count and under the same terms, under `O=C1c2cccc3c([N+](=O)[O-])ccc(c23)C(=O)N1CC1CCCO1` (configuration not stated) stands 6.51 µM (active); under `CC(=O)Nc1cc2ccc(OC(C)=O)cc2oc1=O`, “inactive”.
Regarding `Cc1nnc(SCC(=O)NC(=O)NC2CCCC2)n1N`, the Potency entry was “inactive”.
In the case of `Cc1c(NC(=O)COC(=O)/C=C/c2cccc(F)c2)c(=O)n(-c2ccccc2)n1C`, the Potency entry was “inactive”.
Regarding `O=C(C1CC1)N1N=C2CCCCC2C1(O)C(F)(F)F` (configuration not stated), the Potency entry is “inactive”.
For the compound `COC(=O)[C@H]1C[C@H](OC(=O)NCc2ccccc2)[C@@]2(O)CN(S(=O)(=O)c3ccc(C)cc3)CC2[C@H]1C(=O)OC` (some centres not stated), the Potency entry was “inactive”.
As for `O=C(/C=C/Sc1ncn[nH]1)c1ccc(Cl)cc1`, the Potency is 2.31 µM (active).
On the same count and under the same terms, the entry for `COc1ccccc1Cn1c(=S)[nH]c2cc(C(=O)N3CCN(C)CC3)ccc2c1=O` is “inactive”; for `CCOC(=O)C1=C(O)CSC1=Nc1cccc(Cl)c1` it is “inactive”.
On to `COCCNC(=O)c1ccc(Cn2c(SCC(=O)NCC3CCCO3)nc3ccc(Br)cc3c2=O)cc1` (configuration not stated), for which the Potency entry is “inactive”.
Still for that read-out and setting: under `COc1ccccc1OCCCn1c(-c2ccc(Cl)cc2)nc2ccccc2c1=O` stands “inactive”.
As to `CSc1ncccc1C(=O)OCc1ccc(Br)cc1`, the Potency entry is “inactive”.
`CCC(=O)c1ccc(OCC(=O)Nc2ccc(N3CCCCC3)cc2)cc1`: the Potency result is “inactive”.
For the compound `O=C(COc1ccc(S(=O)(=O)N2CCCC2)cc1[N+](=O)[O-])N1CCCCC1`, the Potency entry is “inactive”.
On the same count and under the same terms, the figure for `O=C(CCc1nnc(Cc2ccc3c(c2)OCO3)o1)NCCc1ccccc1Cl` is 11.6 µM (active); for `Cc1ccc(S(=O)(=O)N2CCC(C)CC2)cc1C(=O)NCc1ccccn1` it is “inactive”; for `O=C(NC1CCCC1)C(c1ccco1)N(C(=O)c1ccco1)c1ccc(F)cc1` (configuration not stated) it is “inactive”.
Take `CCCN(CCC)CCNC(=O)Cn1cnc2sc(C)c(S(=O)(=O)N3CCC(C)CC3)c2c1=O`: the Potency result was “inactive”.
Consider `COn1c(=O)c(=O)n(OC)c2ccccc21`, for which the Potency result was “inactive”.
Still for that read-out and setting: under `Cc1ccc(NC(=O)CCCNC(=O)c2ccc(Cl)cc2)cc1S(=O)(=O)N1CCOCC1` stands “inactive”; under `CCOC(=O)N1CCN(C(=O)C2CCN(Cc3ccc(OC)cc3OC)CC2)CC1`, “inactive”.
On the same count and under the same terms, the figure for `COc1cc2c(cc1OC)C(/C=C/c1ccco1)=NCC2` is 23.1 µM (active); for `Cc1[nH]nc(-c2ccc(OCc3cnn(-c4ccccc4)c3)cc2O)c1Oc1ccc(Cl)cc1` it is 18.4 µM (active); for `Cc1cc(NC(=O)CSC2=NS(=O)(=O)c3cc(Cl)ccc3N2)no1` it is “inactive”.
Regarding `CCOc1cc(-c2cc(-c3ccc(NC(C)=O)cc3)nc(N)c2C#N)ccc1O`, the Potency is 18.4 µM (active).
As to `COc1ccc(CCNC(=S)N2CCN(S(=O)(=O)c3ccc(F)cc3)CC2)cc1`, the Potency result was “inactive”.
Consider `COC(=O)[C@@]1(Sc2ccc(C)cc2)CC(=O)N(c2cccc(SC)c2)[C@@H]1c1ccccc1`, for which the Potency is 18.4 µM (active).
As to `Cc1c(O)cc2c(c1C)O[C@](C)(CCC[C@H](C)CCC[C@H](C)CCCC(C)C)CC2`, the Potency result is “inactive”.
As for `CC1(C(=O)NS(=O)(=O)c2cccc(OC(F)F)c2)CCN1C(=O)COc1ccc(Cl)cc1` (configuration not stated), the Potency entry was “inactive”.
The same measure, in the same setting: under `CC(=O)c1cccc(-c2cnc3c(NC=O)cc(-c4ccccc4Oc4ccccc4)cn23)c1` stands 14.6 µM (active); under `COC(=O)C1=C(C)N(C)C(=S)NC1c1cc(OC)ccc1OC` (configuration not stated), “inactive”; under `COc1cc2c(cc1OC)CN(C(=O)c1cc(S(=O)(=O)N3CCCCC3)ccc1Cl)CC2`, 20.6 µM (active).
For `O=C(Nc1cccc2ccccc12)c1onc2c1CCCC2`, the Potency was 10.3 µM (active).
With `CNC(=S)N1CCN(c2ccccn2)CC1`, the Potency result was “inactive”.
On to `COc1ccc2[nH]cc(CCNc3cc(-c4ccccc4CN(C)C)ncn3)c2c1`, for which the Potency result was “inactive”.
On to `Cc1cc(C(=O)OCC(=O)Nc2ccccc2Cl)c(C)o1`, for which the Potency entry is “inactive”.
On the same count and under the same terms, under `COc1ccc(-c2cc(=O)oc3cc(OC(C)C(=O)NCC4CCC(C(=O)O)CC4)ccc23)cc1` (configuration not stated) stands “inactive”.
With `CC(=O)N(Cc1cc(=O)[nH]c2ccccc12)c1ccc(C)cc1C`, the Potency result was “inactive”.
As to `COc1ccc(CCN2CNc3c(c(=O)n(C)c(=O)n3C)C2)cc1OC`, the Potency entry was “inactive”.
For `COc1ccc(-n2c(C)nc3c(cnn3-c3ccc(F)cc3)c2=O)cc1`, the Potency is 23.1 µM (active).
In the case of `COc1ccccc1C1/C(=C(/O)c2ccc(C)cc2)C(=O)C(=O)N1Cc1ccco1` (configuration not stated), the Potency entry is “inactive”.
As to `c1ccc(C2CNCc3c2ccc2ccccc32)cc1` (configuration not stated), the Potency was 14.6 µM (active).
On the same count and under the same terms, the entry for `CCOC(=O)N1CCN(S(=O)(=O)c2ccc(-n3cnnn3)cc2)CC1` is “inactive”.
The same measure, in the same setting: the entry for `CCC1NC(=O)c2cccnc2-n2c1nc1ccc(C)cc1c2=O` (configuration not stated) is “inactive”.
Take `Cc1ccc(C)c(S(=O)(=O)N2CCN(CC(=O)Nc3ccc([N+](=O)[O-])cc3)CC2)c1`: the Potency is 14.6 µM (active).
Turning to `COC(=O)[C@@H]1C[C@H](NC(=O)c2ccccc2C(F)(F)F)CN1Cc1cccc(O)c1`, the activity change, negative = growth inhibition was 9.61% [at 9.04 µM] (inactive).
Regarding `C=CCn1c(SCC(=O)NC(=O)Cc2ccccc2)nc2ccccc2c1=O`, the Potency entry was “inactive”.
Turning to `CC(NC(=O)COc1ccc(-c2ccccc2)cc1)C1CCCO1` (configuration not stated), the Potency is 20.6 µM (active).
Same read-out and setting: under `c1ccc2c(c1)CCc1snnc1-2` stands “inactive”; under `Cc1ccc(S(=O)(=O)Oc2ccc(/C=N/NC(=O)c3ccncc3)cc2)cc1`, “inactive”.
Take `COc1ccccc1C(=O)NCCn1cc(SCC(=O)NCc2ccco2)c2ccccc21`: the Potency entry was “inactive”.
Take `NC(=O)C[n+]1cccc(C(N)=O)c1`: the Potency result was “inactive”.
On the same count and under the same terms, under `COc1ccc(N2CCN(S(=O)(=O)c3ccc4c(c3)N(C(C)=O)CCO4)CC2)cc1` stands “inactive”; under `CCOC(=O)c1cc(S(=O)(=O)NCCc2ccc(OC)c(OC)c2)cn1C`, “inactive”; under `CC(=O)N1CCc2cc(S(=O)(=O)NC3CCCCC3)ccc21`, “inactive”.
Same read-out and setting: the entry for `Cc1ccccc1CSc1nnc(-c2ccccc2)c(=O)[nH]1` is “inactive”.
Consider `COC(=O)c1ccc(CNC(=O)C2CCC(=O)N(Cc3ccccn3)C2)cc1` (configuration not stated), for which the Potency entry is “inactive”.
Take `NC(=O)CN1CCCC1c1ccc2c(c1)OCCO2` (configuration not stated): the Potency result is “inactive”.
In the case of `O=C(Cc1cccs1)N/N=C/c1ccc(OCc2ccccc2)cc1`, the Potency result was “inactive”.
On to `CC(C)S(=O)(=O)c1oc(-c2ccc(F)cc2)nc1S(=O)(=O)c1ccc(F)cc1`, for which the Potency is 0.291 µM (active).
For `COc1ccc(C(CNC(=O)CSc2ccccc2)N2CCOCC2)cc1` (configuration not stated), the Potency entry was “inactive”.
On to `Cc1cc(C(=O)OC(C)C(=O)NC2CCCCC2C)c(C)o1` (configuration not stated), for which the Potency entry was “inactive”.
As for `Cc1ccc(OCCC(=O)OCC(=O)N2c3ccccc3NC(=O)C2(C)C)cc1`, the Potency entry was “inactive”.
In the case of `Cc1ccccc1Nc1c([N+](=O)[O-])ccc2nonc12`, the Potency entry was “inactive”.
Consider `CCOC(=O)Cn1nnnc1C`, for which the Potency result was “inactive”.
For the compound `CCN1CCCC1CNC(=O)c1ccc2c(c1)NC(=O)/C(=C\c1ccccc1F)S2` (configuration not stated), the Potency is 18.4 µM (active).
For the compound `c1ccc(-c2cnc(CN3CCN(c4ccccc4)CC3)o2)cc1`, the Potency entry is “inactive”.
Turning to `CN(CC(=O)Nc1c(Cl)cccc1Cl)C(=O)CNC(=O)C1CCCCC1`, the Potency entry was “inactive”.
On the same count and under the same terms, the entry for `O=c1c2cc([N+](=O)[O-])ccc2nc2n1CCC2` is “inactive”; for `CCOC(=O)N1CCC(=NNC(N)=O)CC1` it is “inactive”.
The same measure, in the same setting: under `COc1cccc(C(=O)Nc2c3c(nn2-c2cccc(C)c2C)CS(=O)(=O)C3)c1OC` stands 35.5 µM (active); under `Cc1cc(C)cc(NC(=O)C(c2ccccc2)N2CCN(CC(=O)N3CCCC3)CC2)c1` (configuration not stated), “inactive”.
Turning to `Cc1ccc(NC(=O)C2CCC(C(C)(C)C)CC2)cc1S(=O)(=O)N1CCOCC1` (configuration not stated), the Potency is 13 µM (active).
Regarding `O=C(NNC(=O)C(O)c1ccccc1)NC1CCCCC1` (configuration not stated), the Potency entry was “inactive”.
With `COc1ccccc1CNC(=O)Cn1cc2c(n1)CCCC2`, the Potency entry was “inactive”.
As for `O=C(NC(=S)N1CCCCC1c1cccnc1)c1ccccc1` (configuration not stated), the Potency result is “inactive”.
On to `CC(=O)Nc1ccc(S(=O)(=O)N(C)c2nc3ccccc3nc2Cl)cc1`, for which the Potency result is “inactive”.
`O=C(CCCN=C1NS(=O)(=O)c2ccccc21)OCC(=O)c1ccc(F)c(F)c1`: the Potency result is “inactive”.
In the case of `CC(=O)CCC(=O)c1ccc2ccccc2c1`, the Potency entry is “inactive”.
Regarding `Cn1nccc1NC(=O)CC(CC(=O)O)c1ccccc1` (configuration not stated), the Potency result is “inactive”.
For `COc1ccc(C(=O)Nc2ccc(-n3nncc3-c3ccccc3)cc2)cc1OC`, the Potency was 3.66 µM (active).
The same measure, in the same setting: the entry for `COC(=O)C1(C)CC1(c1ccccc1)c1ccccc1` (configuration not stated) is “inactive”.
Consider `Cc1ccc(C)c(C(C)NC(=O)C2CCCO2)c1` (configuration not stated), for which the Potency result was “inactive”.
In the case of `Cc1ccc(Cn2c(=O)n(Cc3nc(-c4ccccc4)no3)c(=O)c3cc4c(cc32)OCO4)cc1`, the Potency entry is “inactive”.
Take `CN(Cc1ccc(F)cc1)C(=O)COc1ccc2ccccc2c1`: the Potency entry is “inactive”.
For `Cc1ccc(CNC(=O)Nc2nnc([C@H]3C[C@H](O)[C@@H](CO)O3)s2)cc1`, the Potency entry is “inactive”.
`CC(C)Cc1ccc(C(C)C(=N)N)cc1` (configuration not stated): the Potency was 7.31 µM (active).
The same measure, in the same setting: under `COc1ccccc1/C=N/Nc1nc(C)c(C(C)=O)s1` stands “inactive”; under `O=C(O)CCC(=O)N(Cc1ccccc1)Cc1ccccc1`, “inactive”; under `CN(c1ccccn1)c1ncnc2[nH]ncc12`, “inactive”.
Take `CSc1nc2nc(-c3cccc(C(F)(F)F)c3)ccn2n1`: the Potency entry is “inactive”.
The same measure, in the same setting: under `Cc1ccc(Cc2c(-c3ccccc3)nc3ccc(Cl)cn23)cc1` stands “inactive”.
The same measure, in the same setting: the figure for `CC(C)Oc1ccc(CN2CCC2(C)C(=O)NCc2ccc(C(F)(F)F)cc2)cc1` (configuration not stated) is 25.9 µM (active); for `S=C(Nc1ccc2c(c1)OCO2)N1CCCC1` it is “inactive”; for `COc1cc(/C=N/Nc2nn3cnnc3c3ccccc23)cc(OC)c1OC` it is 10.3 µM (active).
As for `O=C(c1c(F)cccc1Cl)N1CCN(c2ccccn2)CC1`, the Potency result is “inactive”.
The same measure, in the same setting: the entry for `COc1ccc(S(=O)(=O)NCCc2c[nH]c3ccccc23)cc1OC` is “inactive”.
Consider `CCOc1ccc(NC(=O)CSc2ncnc3c2sc2ccccc23)cc1`, for which the Potency result is “inactive”.
Same read-out and setting: under `Cc1ccc(S(=O)(=O)N2CCN(C)CC2)cc1` stands “inactive”; under `COc1ccc(CCNC(=O)COC(=O)Cc2cccc(F)c2)cc1`, “inactive”; under `Cc1sc2nc(CSCC(=O)Nc3c(Cl)cccc3Cl)[nH]c(=O)c2c1C`, 7.31 µM (active).

(Values after PubChem BioAssay AID686979 (National Center for Advancing Translational Sciences (NCATS), 2013).)
